Sampled rows, rich in hits. Any-hit rate of the full collection: about 8.5%.
Sfp PPTase inh: blocks B. subtilis Sfp PPTase activity; Q9F4F7; Biochemical Sfp PPTase activity, qHTS; Potency, µM, usual class: inhibitors; hit rate 3.5% among 310,000;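 note: the enzyme is Sfp with the accession as filed and its product quenches rhodamine fluorescence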
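Compounds were incubated with enzyme (final 15 nM) for 15 min at room temperature before substrate addition started the reaction. Fluorescence at 525 nm excitation, 598 nm emission was recorded immediately and after 30 minutes.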
Coupling enz: counter-screen for Giardia aldolase inhibitors: coupling enzyme system. coupling enzyme system counterscreen, AmpLite Red fluorescence. activity change, negative = inhibition, % at 58.2 µM, hits read low. hit rate 0.67% among 290,000; in the data active = activity change below about -30%
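Coupling enzymes only (glyceraldehyde-3-phosphate) + compound, at 57.5 uM final, 10 min RT; add substrate/coupling/AmpLite Red mix, 20 min RT; fluorescence ex 525/em 598 nm. Actives flag coupling-system interference.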
NPSR antagonist: neuropeptide S receptor (human) antagonism, cAMP | Q6W5P4 | hit rate 1% among 220,000 | CHO-NPSR cells, cAMP TR-FRET, antagonist mode | Potency, µM (top dose mostly 38.3 µM), most hits filed as inhibitors; note: nearly all actives have a fitted effect of over 50% in size
Target sequence (Q6W5P4 whole entry, looked up): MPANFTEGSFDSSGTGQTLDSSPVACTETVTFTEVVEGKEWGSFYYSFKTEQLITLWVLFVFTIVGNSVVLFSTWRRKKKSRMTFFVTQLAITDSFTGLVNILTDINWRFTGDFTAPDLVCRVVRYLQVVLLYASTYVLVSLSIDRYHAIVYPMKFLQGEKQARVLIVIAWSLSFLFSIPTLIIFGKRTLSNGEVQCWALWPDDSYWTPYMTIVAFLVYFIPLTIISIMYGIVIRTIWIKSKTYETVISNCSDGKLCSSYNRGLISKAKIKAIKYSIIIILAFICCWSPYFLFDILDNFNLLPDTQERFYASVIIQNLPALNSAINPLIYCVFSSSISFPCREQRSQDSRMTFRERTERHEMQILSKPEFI
ALDH1A1 block: ALDH1A1 (human) enzyme inhibition | P00352 | hit rate 7.3% among 220,000 | Potency, µM (top dose mostly 75.3 µM), most hits filed as inhibitors | Purified ALDH1A1, NADH fluorescence, propionaldehyde substrate; active = well fitted inhibition curve with a large enough effect, not every such curve was filed as active; inconclusive = small, poorly fitted or top-dose-only effect, or another doubt; inactive = no such curve, though single readings can be large or run the other way
RGS12 GoLoco inh: RGS12 GoLoco-Gai1 interaction inhibition. P63096. Gai1:RGS12 GoLoco peptide FP, rhodamine, 10 min. Potency, µM (titrated, usually from 61.6 µM), most hits filed as inhibitors. hit rate 0.44% among 230,000. AID 880; active = well fitted inhibition curve with a large enough effect, not every such curve was filed as active; inactive = no such curve, though single readings can be large or run the other way; note: nearly all actives have a fitted effect of over 30% in size
KDM4E inh: JMJD2E (human) inhibition. hit rate 1.6% among 230,000. JMJD2E catalytic domain, FDH-coupled NADH fluorescence (FDH is formaldehyde dehydrogenase). B2RXH2. Potency, µM (doses to about 57.1 µM), usual class: inhibitors. AID 2147; active = well fitted inhibition curve with a large enough effect, not every such curve was filed as active; inconclusive = small, poorly fitted or top-dose-only effect, or another doubt; inactive = no such curve, though single readings can be large or run the other way; note: nearly all actives have a fitted effect of over 50% in size
Target sequence (B2RXH2 1-337 limits assumed): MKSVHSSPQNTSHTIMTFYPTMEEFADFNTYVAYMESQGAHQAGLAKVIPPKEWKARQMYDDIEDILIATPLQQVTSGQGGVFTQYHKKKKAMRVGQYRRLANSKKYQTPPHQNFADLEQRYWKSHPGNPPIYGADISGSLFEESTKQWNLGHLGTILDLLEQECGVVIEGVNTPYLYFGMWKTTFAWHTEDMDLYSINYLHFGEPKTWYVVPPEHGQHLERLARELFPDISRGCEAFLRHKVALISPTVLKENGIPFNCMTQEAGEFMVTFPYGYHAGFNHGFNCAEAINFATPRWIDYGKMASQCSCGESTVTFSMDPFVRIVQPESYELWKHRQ
Each line names hits and unclear results; the compound was inactive in the other large screens. Unless noted, calls come from the whole dose curve; as a rule, active = well fitted curve in the direction sought with a large enough effect; inconclusive = small, poorly fitted or top-dose-only effect, or another doubt; inactive = no such curve, though single readings can be large; an effect the other way counts as inactive or inconclusive.

NC(=O)C1(N2CCCCC2)CCN(C(=S)Nc2ccccc2)CC1	none
CCN1/C(=C2\OC(=S)N(C)C2=O)C=Cc2ccccc21	none
O=C(CSc1nc2ccccc2c(=O)n1-c1ccc(SC(F)F)cc1)Nc1ccc(N2CCOCC2)cc1	ALDH1A1 block 10µM, KDM4E inh inconclusive
C=CCOc1c(Br)cc(CNc2ccc(NC(=O)C(C)C)c(OC)c2)cc1OC	Coupling enz -45, ALDH1A1 block inconclusive
CCCn1c(SCC(=O)c2cc(OC)ccc2OC)nnc1C(C)C	NPSR antagonist inconclusive, ALDH1A1 block inconclusive
Cc1ccc(S(=O)(=O)c2cnc(-c3ccccc3)nc2N2CCCCC2)cc1	ALDH1A1 block 13µM
COc1cc([N+](=O)[O-])ccc1NC(=O)Nn1cnnc1	none (no result: NPSR antagonist, ALDH1A1 block, RGS12 GoLoco inh, KDM4E inh)
COc1ccc(OC)c(CNC(=O)C2CCC(=O)N2C(C)C)c1 (stereo unspecified)	none (no result: NPSR antagonist, ALDH1A1 block, RGS12 GoLoco inh, KDM4E inh)
O=C1CSC(c2cn(-c3ccccc3)nc2-c2cc3ccccc3o2)N1Cc1ccccc1 (stereo unspecified)	NPSR antagonist inconclusive, ALDH1A1 block inconclusive, KDM4E inh inconclusive
O=C(O)/C=C/c1ccccc1	none (no result: Coupling enz, NPSR antagonist, ALDH1A1 block, KDM4E inh)
COC(=O)Cc1c(O)ccn(Cc2cccc3ccccc23)c1=O	none
COc1ccc2c(CC(=O)Nc3cccc(S(=O)(=O)N4CCOCC4)c3)coc2c1	ALDH1A1 block inconclusive
COc1ccccc1C(=O)NC(=S)Nc1cccnc1Cl	Sfp PPTase inh 44.7µM (no result: NPSR antagonist, ALDH1A1 block, RGS12 GoLoco inh, KDM4E inh)
O=C(NC(Cc1ccccc1)C(=O)O)/C(=C\c1ccc(Cl)cc1)NC(=O)c1ccco1 (stereo unspecified)	none (no result: NPSR antagonist, ALDH1A1 block, RGS12 GoLoco inh, KDM4E inh)
[O-]/C(=C(\C(=S)Nc1cccc2ccccc12)[n+]1ccccc1)c1ccc2c(c1)OCCO2	Sfp PPTase inh 44.7µM, Coupling enz -46.4, ALDH1A1 block 10µM, KDM4E inh inconclusive
CC(=NCCc1c(C)[nH]c2ccc(OC(F)(F)F)cc12)C1=C(O)CC(c2ccccc2)CC1=O (stereo unspecified)	Sfp PPTase inh inconclusive, NPSR antagonist 10µM
O=C(/C=C/c1ccccn1)c1ccc(Br)cc1O	KDM4E inh inconclusive
Cc1cc(C)nc(NS(=O)(=O)c2ccc(NC(=O)Nc3ccccc3)cc2)n1	none
CC1=C(n2nnc3ccccc32)C(c2ccccc2)C(C#N)=C(N)O1 (stereo unspecified)	Coupling enz -42, ALDH1A1 block 13µM, KDM4E inh inconclusive
CCOC(=O)c1c2c([nH]c(=S)c1C#N)CCCC2	Sfp PPTase inh 40µM (no result: ALDH1A1 block)
COc1cccc(-n2c(=O)n(Cc3ccccc3)c(=O)c3[nH]cnc32)c1	none (no result: ALDH1A1 block)
Cn1c(C(=O)N2CCCC(C(=O)NCc3ccc4c(c3)OCO4)C2)cc2sccc21 (stereo unspecified)	ALDH1A1 block 3.55µM
Cc1ccc(NC2=C/C(=N/S(=O)(=O)c3cccs3)c3ccccc3C2=O)cc1	Coupling enz -42.1, NPSR antagonist 10µM
COc1ccccc1NS(=O)(=O)c1cccc(C(=O)N/N=C2\CC(=O)CC(C)(C)C2)c1	KDM4E inh inconclusive
COc1ccc(Cc2nc3ccc(C(=O)NC(C)Cc4ncccc4C)cc3o2)cc1OC (stereo unspecified)	none (no result: Coupling enz, NPSR antagonist, ALDH1A1 block, RGS12 GoLoco inh, KDM4E inh)
Cc1ccn2c(C(=O)NNC(=O)Nc3ccc(Cl)cc3)c(C)nc2c1	none (no result: Coupling enz, NPSR antagonist, ALDH1A1 block, RGS12 GoLoco inh, KDM4E inh)
Cc1cc(-c2ccccc2)c(C#N)c(SCC(N)=O)n1	ALDH1A1 block 12.6µM
Cc1ccccc1NC(=O)N1CCN(S(=O)(=O)c2ccccc2)CC1	none
CCSc1nc2nn(-c3ccccc3)c(=O)c-2c2n1CCCCC2	ALDH1A1 block 2.5µM
CCOc1ccc(S(=O)(=O)N(C)c2ccc(OCC(=O)NCC3CCCO3)cc2)cc1 (stereo unspecified)	none
CCOC(=O)C1CCN(C2CC(=O)N(c3ccc(OCC)cc3)C2=O)CC1 (stereo unspecified)	ALDH1A1 block 28.2µM
CN(C)CCCN(C(=O)CCc1ccccc1)c1nc2c(F)cccc2s1	none
Cc1ccc(C(=O)C(C)Oc2ccc3ccc(=O)oc3c2)cc1 (stereo unspecified)	none (no result: Coupling enz, NPSR antagonist, ALDH1A1 block, RGS12 GoLoco inh, KDM4E inh)
C=CCOC(=O)C1=C(C)NC(=S)NC1c1cccs1 (stereo unspecified)	ALDH1A1 block 2.24µM
Cc1ccc(S(=O)(=O)Nc2ccc(NC(=O)c3cccnc3)cc2)cc1	ALDH1A1 block 14.1µM
CCN(CC)c1ccc(/C=N/NC(=O)c2cccc(S(=O)(=O)Nc3ccccc3OC)c2)cc1	ALDH1A1 block 10µM, KDM4E inh inconclusive
CC1Cc2ccccc2N1C(=O)CSc1nnc(Cn2nnc3ccccc32)n1C (stereo unspecified)	NPSR antagonist inconclusive, ALDH1A1 block 10µM
O=C(Nc1ccccc1)N1C2CCC1CC(O)(c1cccnc1)C2 (stereo unspecified)	none
O=C(O)c1cccc(-n2cccc2/C=C/[N+](=O)[O-])c1	Sfp PPTase inh 32µM, KDM4E inh inconclusive (no result: ALDH1A1 block)
CCOc1ccc(C(=O)NCC(=O)OCc2ccc(F)cc2Cl)cc1	none
O=C1NCCCC2c3c(cc(Br)c(O)c3Br)OC12N1CCCCC1 (stereo unspecified)	ALDH1A1 block 7.9µM, KDM4E inh inconclusive
CC[n+]1c(/C=C2/C=C(C)CC(C)(C)C2)sc2ccc(OC)cc21	Sfp PPTase inh 14µM, NPSR antagonist inconclusive, ALDH1A1 block 8.9µM
Cc1ccc(-c2cc(C(=O)Nc3ccccn3)c3ccccc3n2)o1	Sfp PPTase inh 22µM, ALDH1A1 block inconclusive, KDM4E inh inconclusive
CCCSc1nnc2n(N)c(=O)c3ccccc3n12	none
O=C(Nc1cccnc1)C1CCC(CNS(=O)(=O)c2cccc3nsnc23)CC1 (stereo unspecified)	none (no result: ALDH1A1 block)
CCCCCCn1c(CN2CCN(CCO)CC2)nc2c1c(=O)n(C)c(=O)n2C	ALDH1A1 block 3.98µM
NC(CS)C(=O)O (stereo unspecified)	Sfp PPTase inh 18µM (no result: Coupling enz, NPSR antagonist, ALDH1A1 block, KDM4E inh)
CCc1nnc(N2C(=N)SCC2=O)s1	Sfp PPTase inh 50.1µM
CCN(CC)S(=O)(=O)c1ccc2[nH]c(=O)cc(C(=O)Nc3ccccc3N3CCCC3)c2c1	none (no result: NPSR antagonist, ALDH1A1 block, RGS12 GoLoco inh, KDM4E inh)
CCn1c(SCC(=O)Nc2cc3oc4ccccc4c3cc2OC)nnc1-c1cccs1	NPSR antagonist inconclusive, ALDH1A1 block 13µM
COc1ccc(CNC(=O)c2sc(=S)n(-c3ccc(OC)cc3)c2N)cc1	Sfp PPTase inh 20µM, ALDH1A1 block 19µM
N#Cc1c(/N=C\c2ccc(O)c([N+](=O)[O-])c2)sc2c1CCCC2	Sfp PPTase inh inconclusive, ALDH1A1 block 2.51µM, KDM4E inh inconclusive
Cc1cc(Nc2cccc(F)c2)nc(NCc2ccccc2)n1	Sfp PPTase inh 56µM
COc1ccc(C2C(C(=O)c3ccco3)=C(O)C(=O)N2c2nnc(C)s2)cc1 (stereo unspecified)	Sfp PPTase inh 10µM, NPSR antagonist inconclusive
Cc1ccc(-c2ccccc2)n1-c1cccc(C(=O)O)c1	ALDH1A1 block inconclusive, KDM4E inh inconclusive
CCS(=O)(=O)N1CCCC(C(=O)NCc2ccc3c(c2)OCO3)C1 (stereo unspecified)	none
CCCCCc1ccc(C)cc1O	none (no result: Coupling enz, NPSR antagonist, ALDH1A1 block, RGS12 GoLoco inh, KDM4E inh)

Compound activity from PubChem BioAssay.
